Reference: PubChem BioAssay AID1471 (National Center for Advancing Translational Sciences (NCATS), 2008)
Out of some 230,000 compounds screened, about 310 (0.13%) were called active. Entries that show only a call come without a potency. About 2% were inconclusive and are not listed. Only a selection was taken, and actives are over-represented in it overall. Unmarked numbers belong to inactive results. Calls follow the shape of the dose curve; as a rule, active = well fitted activation curve with a large enough effect; inconclusive = small, poorly fitted or top-dose-only effect; inactive = no such curve, though single readings can be large or run the other way.

Test: qHTS Multiplex Assay to Identify Dual Action Probes in a Cell Model of Huntington: Cytoprotection (ATP); also: nearly all actives have a fitted effect of over 45% in size;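 as to cytoprotection (ATP increase): toxic huntingtin expression switched on by the ecdysone agonist tebufenozide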
Settings: PC12 HTT-Q103 induced, ATP luminescence, 40 h; series mostly up to 56.4 µM
Text: NIH Chemical Genomics Center [NCGC]
NIH Molecular Libraries Probe Production centers Network [MLPCN]
Assay Submitter (PI): Wei Zheng
Huntington's disease is a neurodegenerative disorder caused by a trinucleotide repeat expansion in Exon 1 of the Huntingtin gene. The CAG trinucleotide encodes glutamine and polyglutamine expansions cause cell death in selective areas of the brain. Huntington polyglutamine repeats have the tendency to form aggregates which are observable in later stages of the disease. The exact nature of the aggregates, whether toxic, protective, or insignificant, is unclear.
A stable PC12 cell line containing a gene fusion of Exon 1 of the Huntingtin gene linked to GFP under the control of the inducible ecdysone promoter were used as the cell-based model of Huntington Disease for high throughput screening. Exon 1 of the Huntingtin gene contained an expansion of 103 polyglutamines (Q103) which, when expressed, caused cell death and distinct, bright GFP aggregates. The amount of cell death and the size and intensity of GFP aggregates increased over time and induction level. The cell death were quantified with a measurement of ATP content in the cells. A maximal 40-50% of cell death was observed when the Huntington gene was induced in this cell line.
We optimized this assay in a homogeneous 1536 well format. A quantitative high throughput screen (qHTS) was conducted on the PC12 cells which were induced to express the toxic fusion construct. Small molecules which prevented cell death were identified by using a luminescent ATP quantification method (Perkin Elmer's ATPlite).
PC12 cells stably containing a construct with an ecdysone inducible promoter expressing GFP fused to the exon 1 of HTTQ103 (Huntington protein which containing a 103 ployglutamine expansion) were used.
NCGC Assay Protocol Summary:
Sequence, Parameter, Description
1, Reagent, 5 uL 1500 cells/well 1536 TC treated White clear bottom plate
2, Compound, 23 nL Tebufenozide inducer (100 nM final) to all columns
3, Compound, 23 nL 40 uM to 0.5 nM Libraries
5, Reagent, 5 ul ATPLite cell death assay reagent
6, Detector, 4 sec integration with a Viewlux Luminescent
Media consisted of phenol red free DMEM + 5% equine serum (Hyclone # SH30072.03 ), 5% supplemented Bovine Calf Serum (Hyclone # SH30074.03 ), 1x pen/strep, no G418
Control columns: 1 = DMSO, 2= 2 uM teb dilns (1:1), 4 = 100 nM Teb inducer. Sample columns received 100 nM Teb.
Potency is read from the fitted curve at half-maximal effect.

Row | SMILES | cytoprotection (ATP increase) | Potency
1 | C=CC1(C)CC(=O)C2(O)C(C)(O1)C(OC(C)=O)C(O)C1C(C)(C)CCC(O)C12C (stereo not given) | inactive | –
2 | C=CC1=C2C=C(C3CC3)N(CC(C)C)C=C2C(=O)C(C)(OC(=O)c2ccco2)C1=O (stereo not given) | -19.6% [at 10 µM] | –
3 | CCCCc1nnc(NC(=O)CSc2nc(C)cc(=O)[nH]2)s1 | inactive | –
4 | COc1ccc(OC)c(NC(=O)c2cnn(-c3ccccc3Cl)c2NC(=O)c2ccco2)c1 | inactive | –
5 | OCC(CO)NC1C[C@](O)(CO)[C@@H](O)[C@H](O)[C@H]1O (stereo not given in full) | inactive | –
6 | NC(=O)C1CCN(C(=O)c2ccc(-c3ccccc3)cc2)CC1 | inactive | –
7 | CC(C)[C@@H]1NC(=O)[C@H](Cc2ccccc2)NC(=O)[C@@H](CC(=O)O)NC(=O)CNC(=O)[C@H](CCCNC(=N)N)NC1=O | inactive | –
8 | CC(OC(=O)CNS(=O)(=O)/C=C/c1ccccc1)C(=O)Nc1ccc(S(=O)(=O)N2CCCC2)cc1 (stereo not given) | 15.7% [at 10 µM] | –
9 | COc1ccc(N2CCN(CCNC(=O)c3nnc(Cc4c(F)cccc4Cl)o3)CC2)cc1 | 7.41% [at 0.074 µM] | –
10 | Cc1ccccc1CSCCNC(=O)c1ccc(Cl)c(S(=O)(=O)N2CCOCC2)c1 | -0.687% [at 10 µM] | –
11 | CC(C)=CCC[C@]1(C)[C@@H](CC=C(C)C)C[C@@]2(CC=C(C)C)C(=O)[C@]1(C(=O)C(C)C)C(=O)C(CC=C(C)C)=C2O | inactive | –
12 | CC(C)(CNC(=O)c1ccc(Cl)c(S(=O)(=O)N2CCc3ccccc3C2)c1)N1CCOCC1 | inactive | –
13 | Cc1csc(-c2coc3cc(O[C@@H]4O[C@H](CO)[C@@H](O)[C@@H](O)[C@H]4O)ccc3c2=O)n1 | inactive | –
14 | O=C(O)CCC(=O)O | inactive | –
15 | C[C@]12CC[C@@H]3c4ccc(O)cc4C[C@@H](CCCCCCCCCS(=O)CCCC(F)(F)C(F)(F)F)C3[C@@H]1CC[C@@H]2O (stereo not given in full) | inactive | –
16 | CCOC(=O)C1CSC(CC(=O)Nc2ccc(OCC)cc2)C(=O)N1 (stereo not given) | 0.901% [at 10 µM] | –
17 | C=CCNC(=O)c1ccc2c3n(nc2c1)-c1ccc(C)cc1CO3 | -15% [at 10 µM] | –
18 | O=C(Cc1ccc(F)cc1)NC1CCCC1 | inactive | –
19 | COC(C)C(C(=O)OCC1=CCN2CC[C@H](O)[C@@H]12)C(C)C (stereo not given in full) | inactive | –
20 | CC(C)c1cnc(NC(=O)Cc2ccccc2)s1 | inactive | –

Row | SMILES | cytoprotection (ATP increase) | Potency
21 | COc1ccc(-c2nc(-c3ccccc3)oc2Nc2ccc3ccccc3c2)cc1 | inactive | –
22 | N#C/C(=C\C1=C(N2CCOCC2)C(=C\c2ccccc2)/CC1)C(=O)Nc1ccccc1F | 6.74% [at 10 µM] | –
23 | COC(=O)c1c(CCl)noc1C(=O)NC(C)C | inactive | –
24 | C/C(CC(=O)NC(C)c1ccccc1)=N\NC(N)=S (stereo not given) | 8.79% [at 10 µM] | –
25 | CCN1C(=O)N[C@@H](c2ccccc2)[C@H](C(C)=O)[C@H]1C | -16.1% [at 10 µM] | –
26 | C[C@@H]1C(c2ccc(F)cc2)=NN(c2ccc(Br)cc2)[C@H]1C(=O)N1CCOC1=O | inactive | –
27 | COc1ccc2c(c1)O[C@@H](c1ccc3c(c1)OCO3)[C@H](OC(=O)NCc1ccco1)C2=O | inactive | –
28 | Clc1ccc(C(Cn2ccnc2)OCc2ccsc2Cl)c(Cl)c1 (stereo not given) | inactive | –
29 | C=C(C)C(=O)c1ccc(F)cc1 | inactive | –
30 | COc1ccc(/C=C2\NC(=O)[C@@H]3Cc4ccccc4CN3C2=O)cc1 | inactive | –
31 | C/C(Nc1ccc2oc(=O)ccc2c1)=C1/C(=O)CC2[C@@H]1C2(C)C (stereo not given in full) | inactive | –
32 | CCCCS(=O)(=O)N1C2=NC(C(=O)OC)=C(C(=O)OC)[C@@H]3N(Cc4ccccc4)c4ccccc4[C@]23C[C@H]1C(=O)OC | 21.8% [at 10 µM] | –
33 | CCOC(=O)C1=C(C)c2ccccc2OC1C(=O)OCC (stereo not given) | inactive | –
34 | N#Cc1c(-c2ccc(F)cc2)nc(-c2ccccc2)[nH]c1=O | inactive | –
35 | CCCCCCCC/C=C\CCCCCCCC(=O)NCC(=O)O | inactive | –
36 | CC(=O)N1CCN(CC(=O)Nc2ccc(SC(F)F)cc2)CC1 | – | 5.62 µM (active)
37 | O=C(CSc1ncnc2c1nnn2Cc1ccc(F)cc1)NC1CCCC1 | – | 1.26 µM (active)
38 | CC1=C(C/C=C(\C)CCCC(C)CCCC(C)CCCC(C)C)C(=O)c2ccccc2C1=O (stereo not given) | inactive | –
39 | CCOC(=O)CCNC(=O)N1CCCC(C(=O)c2ccccc2SC)C1 (stereo not given) | 2.06% [at 10 µM] | –
40 | CSc1ncccc1C(=O)N1CCCC(CCC(=O)NCc2ccccc2F)C1 (stereo not given) | 4.93% [at 10 µM] | –

Row | SMILES | cytoprotection (ATP increase) | Potency
41 | COC(=O)CCCC1=CC2=CC(=O)C(C)(OC(=O)c3cccs3)C(=O)C2=CN1c1ccc(CO)cc1 (stereo not given) | -11% [at 10 µM] | –
42 | CC(=O)OC1C([N+]2(C)CCCCC2)C[C@H]2C3CC[C@H]4C[C@H](OC(C)=O)C([N+]5(C)CCCCC5)CC4(C)C3CCC12C (stereo not given in full) | inactive | –
43 | Nc1ccc(N=Nc2ccccc2Cl)c(N)n1 | 7.07% [at 10 µM] | –
44 | COc1ccc(-c2nc(-c3ccccc3)no2)c(OC)c1 | – | 5.62 µM (active)
45 | CC(=O)N(CC(O)CO)c1c(I)c(C(=O)NCC(O)CO)c(I)c(C(=O)NCC(O)CO)c1I (stereo not given) | inactive | –
46 | COC(=O)[C@@H]1CC2=CC(=O)CC[C@]2(C)[C@@]23O[C@@H]2C[C@@]2(C)[C@@H](CC[C@@]24CCC(=O)O4)[C@H]13 | inactive | –
47 | Nc1nc(CC(=O)CSc2ccc(Cl)cc2)nc(Nc2ccc(F)cc2)n1 | -29.1% [at 10 µM] | –
48 | COc1ccc(-c2noc(-c3cccc(OC)c3OC)n2)cc1OC | inactive | –
49 | COc1ccccc1-n1nnnc1S(=O)(=O)Cc1ccc(Cl)cc1 | – | 25.1 µM (active)
50 | Cc1cc(=O)oc(C)c1C(=O)NCCN(C)Cc1ccccc1 | inactive | –
51 | CC(=O)c1cnn(-c2cc(Oc3ccc(F)cc3)ncn2)c1C | inactive | –
52 | O=C1OCCN1C(=O)[C@H]1[C@H](c2ccc(F)cc2)C(c2ccccc2)=NN1c1ccc(Br)cc1 | inactive | –
53 | CCCCC/C=C\C/C=C\CCCCCCCCCC(N)=O | inactive | –
54 | COC(=O)CSc1ccc2nnc(CCNS(=O)(=O)c3ccc(C)cc3)n2n1 | inactive | –
55 | CCCCCCCC1=Cc2ccc(F)cc2C(C(C(=O)OC)C(=O)OC)N1C(=O)OC (stereo not given) | inactive | –
56 | COc1ccccc1N1CCN(C(=O)CN(Cc2ccc(Cl)cc2)S(C)(=O)=O)CC1 | inactive | –
57 | COc1ccc(-c2[nH]nc(-c3ccccc3)c2-c2nc3ccccc3[nH]2)cc1 | inactive | –
58 | CCCCC/C=C\C/C=C\CCCCCCCCCC(=O)O | inactive | –
59 | CCOC(=O)C1=C(C)c2ccccc2OC1(C)C(=O)OCC (stereo not given) | inactive | –
60 | COc1ccc(-c2nc3c(c4c2C[C@H](c2ccccc2)OC4)CN(C(=O)c2ccco2)CC3)c(C)c1 | -10% [at 10 µM] | –
